Screening results: PubChem BioAssay, several laboratories
Compounds with a hit are over-represented: about 3.7% of the library has one in this group of screens.
BJeLR viability – kills HRASV12-expressing BJeLR cells; inhibition, % (test concentration not listed); 300,000 tested, 0.17% active; BJeLR (HRASV12) viability, CellTiter-Glo ATP luminescence, 48 h; in the data active means inhibition above about 50%; inconclusive means no clear call, values can overlap the other calls
Anthrax LF inh2 – blocks Bacillus anthracis lethal factor protease; inhibition, % at 10 µM; P15917; AID 588501; multiplex microsphere protease cleavage assay, LF; 360,000 tested, 0.12% active
Target sequence (P15917 whole entry, looked up): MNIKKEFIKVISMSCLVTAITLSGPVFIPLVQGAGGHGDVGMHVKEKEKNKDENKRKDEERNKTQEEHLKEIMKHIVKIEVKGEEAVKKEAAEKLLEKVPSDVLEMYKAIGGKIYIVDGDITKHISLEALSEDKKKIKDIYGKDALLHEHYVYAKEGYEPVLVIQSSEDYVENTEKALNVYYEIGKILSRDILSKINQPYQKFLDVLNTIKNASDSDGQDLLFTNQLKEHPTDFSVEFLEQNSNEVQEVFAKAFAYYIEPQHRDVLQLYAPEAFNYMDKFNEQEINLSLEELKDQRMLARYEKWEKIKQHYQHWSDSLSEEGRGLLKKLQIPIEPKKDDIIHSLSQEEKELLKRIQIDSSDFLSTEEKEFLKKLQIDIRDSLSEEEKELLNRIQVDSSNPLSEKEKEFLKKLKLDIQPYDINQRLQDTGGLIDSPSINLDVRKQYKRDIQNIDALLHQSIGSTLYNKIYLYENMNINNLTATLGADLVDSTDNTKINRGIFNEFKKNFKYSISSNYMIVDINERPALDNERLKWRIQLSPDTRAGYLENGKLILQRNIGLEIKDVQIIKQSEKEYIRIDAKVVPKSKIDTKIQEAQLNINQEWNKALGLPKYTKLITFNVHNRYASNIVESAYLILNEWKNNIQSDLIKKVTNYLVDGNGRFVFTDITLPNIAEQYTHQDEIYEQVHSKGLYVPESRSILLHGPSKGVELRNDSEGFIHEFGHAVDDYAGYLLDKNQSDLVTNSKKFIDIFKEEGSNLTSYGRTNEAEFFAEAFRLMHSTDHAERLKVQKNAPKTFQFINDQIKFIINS
BoNT-A LC inh2 – inhibitors of Botulinum neurotoxin A light chain protease | AID 588499 | multiplex microsphere protease substrate cleavage, flow cytometry | 360,000 tested, 0.17% active | inhibition, % at 10 µM
Autofluor counter – compound fluorescence in toxin protease inhibitor counterscreen; compound autofluorescence counterscreen, microsphere flow cytometry; stronger effect = higher value; fluorescence intensity (no concentration beside the values); 360,000 tested, 3.1% active; AID 624483; in the data active means fluorescence intensity above about 16000; inconclusive means no clear call, values can overlap the other calls
Vc quorum ag-1 – induces V. cholerae light production without autoinducers; V. cholerae BH1578 lux reporter, luminescence, 6 h; activation, % at 18.7 µM; 350,000 tested, 0.16% active; in the data active means activation mostly above about 9.7%, no sharp cut-off; inconclusive means no clear call, values can overlap the other calls; inactive means mostly below about 3.7%
BoNT F protease – blocks Botulinum neurotoxin F light chain protease; inhibition, % at 10 µM; 360,000 tested, 0.22% active; Multiplex microsphere protease cleavage assay, flow cytometry; in the data active means inhibition above about 35%, passing the limit was not always enough; inconclusive means no clear call, values can overlap the other calls
Vc quorum ag-2 – inducers of V. cholerae quorum light production without autoinducers; shares compounds with Vc quorum ag-1; V. cholerae BH1578 lux reporter, luminescence, 6 h; activation, % at 50 µM; 620 tested, under 10 active; call rule not given here
Numbers stand for hits; . = inactive; ? = inconclusive; / = no result shown; + = active, no number. Unless noted, no stated cut-off is given here; in the data, active means inhibition above about 30%; inconclusive means no clear call, values can overlap the other calls; inactive means below that.

SMILES	BJeLR viability	Anthrax LF inh2	BoNT-A LC inh2	Autofluor counter	Vc quorum ag-1	BoNT F protease	Vc quorum ag-2
O=C(NC1CCCCC1)C(=O)c1c[nH]c2ccccc12	.	.	.	.	474	.	.
COc1cc2c(cc1OC)C(c1ccc(C)cc1)NC(=O)C2 (configuration not stated)	.	.	.	.	100	.	.
CN(c1ccc(F)cc1)S(=O)(=O)c1ccc(Cl)c(C(=O)NCC(c2ccco2)N2CCCCC2)c1 (configuration not stated)	/	/	/	/	.	/	/
Cn1nc(-c2ccc(OCC(=O)NCC3CCCO3)cc2)c2ccccc2c1=O (configuration not stated)	.	.	.	.	.	.	.
COCCOC(=O)c1c(C)n(C)c2ccc(OC(=O)c3ccccc3F)cc12	.	.	.	.	.	.	/
c1cn2cc(CN3CCOCC3)nc2s1	.	.	.	.	.	.	.
CCC(c1nnnn1-c1ccc2c(c1)OCCO2)N1CCN(c2cccc(C)c2C)CC1 (configuration not stated)	/	.	.	.	/	.	/
Cn1c(Cn2cnc(Cl)c2Cl)nc2ccccc21	.	.	.	.	16.7	.	.
COc1ccc(-c2cc(CCCC(=O)NCCc3cc(OC)ccc3OC)no2)cc1	.	.	.	.	.	.	.
CCCCCn1c(SCC(=O)OCC)nc2cc(C(=O)N3CCC(C(N)=O)CC3)ccc2c1=O	.	.	.	21996	.	.	.
COC(=O)c1cc(Cl)c(NC(=O)c2ccc(F)cc2)cc1OC	.	.	.	.	.	.	/
Cc1cc(C)c(S(=O)(=O)Nc2ccccn2)c(C)c1	.	.	.	.	52	.	.
CC(=O)Nc1cc(-c2ccc(N3CCN(C)CC3)cc2)cn2c(-c3ccc(S(C)(=O)=O)cc3)cnc12	/	.	.	.	.	.	/
O=C(O)c1[nH]c2ccccc2c1NS(=O)(=O)Cc1ccccc1	.	.	.	16578	.	.	.
Cc1nnc(NC(=O)c2cccc(S(=O)(=O)N3CCc4ccccc43)c2)s1	.	.	.	.	.	.	.
CCCn1nnnc1NCc1ccc(OC)cc1OC	.	.	.	.	+	.	.
O=C1SC(SCc2ccccc2)=N/C1=C\c1ccc(C(=O)O)cc1	.	.	.	.	.	.	/
CCc1nc2c(OCC(=O)c3ccc(F)cc3)cccn2c1N(C)C(=O)C(C)C	/	.	.	.	.	.	/
CC(O)(c1ccc(F)c(F)c1)c1nc(-c2ccccc2)cs1 (configuration not stated)	/	.	.	.	.	.	/
Clc1ncnc2scc(-c3ccccc3)c12	.	.	.	.	.	.	.
CCOc1ccc(Cl)cc1-c1cc(C(=O)NCc2ccccc2OC)[nH]n1	/	.	.	.	.	.	/
CC1(C)NC(=O)N(CCOCCOc2ccc3ccccc3c2Br)C1=O	.	.	.	21501	.	.	.
O=C(Cc1cccc(NC(=O)C2CCCN(C(=O)CCc3ccccc3)C2)c1)Nc1ccc(C(=O)N2CCCCC2)cc1 (configuration not stated)	/	.	.	.	.	.	/
O=C(O)C1C2CCC(C2)C1C(=O)Nc1cc(F)ccc1F (configuration not stated)	.	.	.	.	17	.	.
Cc1nc(SCc2nc3ccc(Br)cc3[nH]2)c2oc3ccccc3c2n1	/	.	.	.	.	.	/
SMILES	BJeLR viability	Anthrax LF inh2	BoNT-A LC inh2	Autofluor counter	Vc quorum ag-1	BoNT F protease	Vc quorum ag-2
COCCN(C(=O)COC(=O)c1ccc2c(c1)OCO2)c1c(N)n(Cc2ccccc2)c(=O)[nH]c1=O	/	.	.	.	.	.	/
Cc1ccc(-n2nnnc2SCC(=O)NCC2CCCO2)cc1C (configuration not stated)	/	.	.	.	.	.	.
Cc1ccc(Oc2ccc(Cl)cc2NC(=O)c2cnccn2)cc1	.	.	.	?	16.7	.	.
Cc1ccc(-c2cc(C(=O)N3N=C(C(F)F)CC3(O)C(F)F)c3ccccc3n2)cc1C (configuration not stated)	.	.	.	.	.	.	.
CCS(=O)(=O)N1CCN(C(=O)CCC2CCCC2)CC1	.	.	.	.	28	.	.
CCCn1nnnc1NCc1ccc(SC)cc1	.	.	.	.	/	?	.
Cc1cccc(-n2c(SCC(=O)c3c(N)n(C4CC4)c(=O)[nH]c3=O)nnc2N2CCOCC2)c1	/	.	.	.	.	.	/
